Assays:
Assay in all cases: DAPPL (digital affinity profiling via proximity ligation, sequencing); 10 mM Tris-HCl pH 7.5, 50 mM NaCl, 1 mM DTT, 4% glycerol, room temperature, 30 min; GST-TFs on glutathione beads, 16-mer random dsDNA library, 0.1% formaldehyde crosslink after washing; high values mean tight binding
FLI1 = target: T1, FLI1 (Homo sapiens, UniProt Q01543 1-452); conditions: protein: recombinant; tags: N-terminal GST; dsDNA, one strand shown
T1 sequence: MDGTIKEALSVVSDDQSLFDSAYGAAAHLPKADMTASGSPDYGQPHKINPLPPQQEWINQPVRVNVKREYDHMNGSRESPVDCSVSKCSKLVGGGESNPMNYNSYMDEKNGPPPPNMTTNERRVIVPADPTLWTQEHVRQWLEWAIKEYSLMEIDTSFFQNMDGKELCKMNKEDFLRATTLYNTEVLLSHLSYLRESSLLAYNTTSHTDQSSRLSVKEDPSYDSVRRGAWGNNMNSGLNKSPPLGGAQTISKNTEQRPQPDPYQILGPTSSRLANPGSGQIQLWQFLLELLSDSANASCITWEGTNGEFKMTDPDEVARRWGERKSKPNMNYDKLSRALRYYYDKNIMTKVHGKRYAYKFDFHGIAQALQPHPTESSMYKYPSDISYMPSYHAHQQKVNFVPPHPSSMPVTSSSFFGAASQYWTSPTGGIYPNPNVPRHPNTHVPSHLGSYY
How it was run: (§1)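 Pools were built from human transcription factors expressed in yeast as GST fusions, captured on glutathione beads and DNA-barcoded, along with a tag-only sample. Incubation with 200 nmole of a 16-mer random double-stranded DNA library lasted 30 min at room temperature in Tris/NaCl/DTT/glycerol buffer, and was followed by washing, 0.1% formaldehyde crosslinking, proximity ligation, PCR amplification and Illumina NextSeq500 sequencing. Binding signal is the quotient of each hexamer's read frequency for a factor and its frequency for the tag-only sample.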

ELK1 = target: T2, ELK1 (Homo sapiens, UniProt P19419 1-428); conditions: protein: recombinant; tags: N-terminal GST; dsDNA, one strand shown
T2 sequence: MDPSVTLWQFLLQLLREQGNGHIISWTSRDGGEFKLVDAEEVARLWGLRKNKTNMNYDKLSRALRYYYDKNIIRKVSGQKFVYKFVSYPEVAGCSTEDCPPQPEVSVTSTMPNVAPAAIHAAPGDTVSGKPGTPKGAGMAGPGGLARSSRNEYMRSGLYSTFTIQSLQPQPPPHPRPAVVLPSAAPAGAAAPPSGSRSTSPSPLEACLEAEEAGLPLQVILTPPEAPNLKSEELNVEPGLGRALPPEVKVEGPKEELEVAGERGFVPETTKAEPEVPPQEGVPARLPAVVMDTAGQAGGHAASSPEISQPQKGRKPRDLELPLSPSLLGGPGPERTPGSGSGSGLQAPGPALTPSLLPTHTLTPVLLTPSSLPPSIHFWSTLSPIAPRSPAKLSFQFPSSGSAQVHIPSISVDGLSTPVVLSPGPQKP
How it was run: as §1

GABPA = target: T3, GABPA (Homo sapiens, UniProt Q06546 1-454); conditions: protein: recombinant; tags: N-terminal GST; dsDNA, one strand shown
T3 sequence: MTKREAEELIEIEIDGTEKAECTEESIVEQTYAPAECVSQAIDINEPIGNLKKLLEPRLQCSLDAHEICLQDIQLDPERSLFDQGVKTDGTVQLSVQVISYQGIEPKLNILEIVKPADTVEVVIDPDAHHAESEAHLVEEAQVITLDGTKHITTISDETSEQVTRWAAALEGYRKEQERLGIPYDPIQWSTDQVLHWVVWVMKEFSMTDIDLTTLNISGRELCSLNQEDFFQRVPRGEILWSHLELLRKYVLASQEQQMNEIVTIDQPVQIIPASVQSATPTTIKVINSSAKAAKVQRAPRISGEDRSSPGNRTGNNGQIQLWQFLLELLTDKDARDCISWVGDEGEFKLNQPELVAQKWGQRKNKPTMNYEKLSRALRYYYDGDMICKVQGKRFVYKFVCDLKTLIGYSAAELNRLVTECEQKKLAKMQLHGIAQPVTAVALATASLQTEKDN
How it was run: as §1

ERG = target: T4, ERG (Homo sapiens, UniProt P11308 1-479); conditions: protein: recombinant; tags: N-terminal GST; dsDNA, one strand shown
T4 sequence: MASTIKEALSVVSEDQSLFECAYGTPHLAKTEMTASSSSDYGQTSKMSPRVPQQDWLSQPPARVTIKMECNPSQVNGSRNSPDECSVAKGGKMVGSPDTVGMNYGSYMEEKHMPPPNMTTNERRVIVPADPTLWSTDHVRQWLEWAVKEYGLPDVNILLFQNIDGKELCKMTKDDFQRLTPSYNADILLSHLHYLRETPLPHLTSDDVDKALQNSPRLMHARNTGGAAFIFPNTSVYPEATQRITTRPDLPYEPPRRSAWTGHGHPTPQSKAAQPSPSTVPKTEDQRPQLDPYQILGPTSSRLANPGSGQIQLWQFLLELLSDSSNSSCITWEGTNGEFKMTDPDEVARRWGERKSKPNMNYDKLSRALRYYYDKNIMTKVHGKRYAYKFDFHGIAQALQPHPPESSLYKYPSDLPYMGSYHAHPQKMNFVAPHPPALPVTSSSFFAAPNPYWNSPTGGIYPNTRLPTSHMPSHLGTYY
How it was run: as §1

ELF1 = ELF1 (Homo sapiens, UniProt P32519 1-619); conditions: protein: recombinant; tags: N-terminal GST; dsDNA, one strand shown
How it was run: as §1

EHF = target: T5, EHF (Homo sapiens, UniProt Q9NZC4 1-300); conditions: protein: recombinant; tags: N-terminal GST; dsDNA, one strand shown
T5 sequence: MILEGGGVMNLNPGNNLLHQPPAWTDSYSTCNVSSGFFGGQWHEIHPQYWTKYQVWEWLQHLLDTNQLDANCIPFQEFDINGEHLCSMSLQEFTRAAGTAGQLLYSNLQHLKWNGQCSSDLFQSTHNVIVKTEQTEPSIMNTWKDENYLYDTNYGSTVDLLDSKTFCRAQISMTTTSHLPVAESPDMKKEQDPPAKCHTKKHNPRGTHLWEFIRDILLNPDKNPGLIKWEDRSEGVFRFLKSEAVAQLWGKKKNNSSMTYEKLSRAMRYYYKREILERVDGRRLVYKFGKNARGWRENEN
How it was run: as §1

SPI1 = SPI1 (Homo sapiens, UniProt P17947 1-270); conditions: protein: recombinant; tags: N-terminal GST; dsDNA, one strand shown
How it was run: as §1

SPIB = SPIB (Homo sapiens, UniProt Q01892 1-262); conditions: protein: recombinant; tags: N-terminal GST; dsDNA, one strand shown
How it was run: as §1

ELK3 = target: T6, ELK3 (Homo sapiens, UniProt P41970 1-407); conditions: protein: recombinant; tags: N-terminal GST; dsDNA, one strand shown
T6 sequence: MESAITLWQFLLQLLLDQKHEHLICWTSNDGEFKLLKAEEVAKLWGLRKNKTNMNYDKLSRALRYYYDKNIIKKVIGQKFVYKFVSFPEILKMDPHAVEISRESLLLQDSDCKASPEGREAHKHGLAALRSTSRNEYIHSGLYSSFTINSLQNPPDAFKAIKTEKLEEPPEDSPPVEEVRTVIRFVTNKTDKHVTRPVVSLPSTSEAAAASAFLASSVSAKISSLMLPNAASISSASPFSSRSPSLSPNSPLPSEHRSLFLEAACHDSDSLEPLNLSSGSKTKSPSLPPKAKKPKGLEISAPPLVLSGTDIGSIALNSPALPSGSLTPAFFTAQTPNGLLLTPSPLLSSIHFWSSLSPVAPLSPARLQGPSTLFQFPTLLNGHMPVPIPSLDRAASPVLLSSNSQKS
How it was run: as §1

FEV = target: T7, FEV (Homo sapiens, UniProt Q99581 1-238); conditions: protein: recombinant; tags: N-terminal GST; dsDNA, one strand shown
T7 sequence: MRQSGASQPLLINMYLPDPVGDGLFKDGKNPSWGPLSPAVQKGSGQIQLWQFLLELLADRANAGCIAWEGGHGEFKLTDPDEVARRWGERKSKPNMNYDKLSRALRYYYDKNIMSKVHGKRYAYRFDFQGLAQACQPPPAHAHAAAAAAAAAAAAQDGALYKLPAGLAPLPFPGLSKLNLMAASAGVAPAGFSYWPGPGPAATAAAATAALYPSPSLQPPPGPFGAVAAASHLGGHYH
How it was run: as §1

ETV5 = ETV5 (Homo sapiens, UniProt P41161 1-510); conditions: protein: recombinant; tags: N-terminal GST; dsDNA, one strand shown
How it was run: as §1

HSF1 = HSF1 (Homo sapiens, UniProt Q00613 1-529); conditions: protein: recombinant; tags: N-terminal GST; chain copies: 3; dsDNA, one strand shown
How it was run: as §1

SPIC = target: T8, SPIC (Homo sapiens, UniProt Q8N5J4 1-248); conditions: protein: recombinant; tags: N-terminal GST; dsDNA, one strand shown
T8 sequence: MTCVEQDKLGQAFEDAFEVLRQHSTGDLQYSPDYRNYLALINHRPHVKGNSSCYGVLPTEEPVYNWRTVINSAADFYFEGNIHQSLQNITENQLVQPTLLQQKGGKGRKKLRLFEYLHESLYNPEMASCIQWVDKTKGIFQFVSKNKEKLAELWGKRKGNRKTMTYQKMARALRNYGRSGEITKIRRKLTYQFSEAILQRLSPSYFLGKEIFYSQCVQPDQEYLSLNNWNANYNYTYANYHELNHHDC
How it was run: as §1

ELF4 = ELF4 (Homo sapiens, UniProt Q99607 1-663); conditions: protein: recombinant; tags: N-terminal GST; dsDNA, one strand shown
How it was run: as §1

ELK4 = target: T9, ELK4 (Homo sapiens, UniProt P28324-2 1-405); conditions: protein: recombinant; tags: N-terminal GST; dsDNA, one strand shown
T9 sequence: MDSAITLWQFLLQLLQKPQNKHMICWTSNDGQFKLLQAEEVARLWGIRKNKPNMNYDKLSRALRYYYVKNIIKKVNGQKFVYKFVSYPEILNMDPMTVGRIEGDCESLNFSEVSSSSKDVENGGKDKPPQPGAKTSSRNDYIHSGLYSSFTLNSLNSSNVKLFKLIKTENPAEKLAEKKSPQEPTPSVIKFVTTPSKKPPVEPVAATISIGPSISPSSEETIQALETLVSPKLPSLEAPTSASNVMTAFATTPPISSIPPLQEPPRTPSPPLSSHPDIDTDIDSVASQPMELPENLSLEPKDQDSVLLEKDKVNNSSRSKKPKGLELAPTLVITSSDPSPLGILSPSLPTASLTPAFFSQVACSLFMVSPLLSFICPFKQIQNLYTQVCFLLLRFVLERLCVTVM
How it was run: as §1

ETV2 = target: T10, ETV2 (Homo sapiens, UniProt O00321 1-342); conditions: protein: recombinant; tags: N-terminal GST; dsDNA, one strand shown
T10 sequence: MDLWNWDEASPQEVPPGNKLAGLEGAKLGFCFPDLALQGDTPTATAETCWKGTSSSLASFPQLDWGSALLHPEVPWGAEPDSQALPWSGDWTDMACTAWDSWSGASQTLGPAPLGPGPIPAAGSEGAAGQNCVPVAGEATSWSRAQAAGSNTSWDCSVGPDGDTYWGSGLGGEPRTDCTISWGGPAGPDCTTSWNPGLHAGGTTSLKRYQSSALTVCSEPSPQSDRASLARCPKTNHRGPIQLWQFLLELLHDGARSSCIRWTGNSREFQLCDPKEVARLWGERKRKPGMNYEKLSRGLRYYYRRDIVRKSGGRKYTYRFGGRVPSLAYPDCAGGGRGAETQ
How it was run: as §1

ELF3 = target: T11, ELF3 (Homo sapiens, UniProt P78545 1-371); conditions: protein: recombinant; tags: N-terminal GST; dsDNA, one strand shown
T11 sequence: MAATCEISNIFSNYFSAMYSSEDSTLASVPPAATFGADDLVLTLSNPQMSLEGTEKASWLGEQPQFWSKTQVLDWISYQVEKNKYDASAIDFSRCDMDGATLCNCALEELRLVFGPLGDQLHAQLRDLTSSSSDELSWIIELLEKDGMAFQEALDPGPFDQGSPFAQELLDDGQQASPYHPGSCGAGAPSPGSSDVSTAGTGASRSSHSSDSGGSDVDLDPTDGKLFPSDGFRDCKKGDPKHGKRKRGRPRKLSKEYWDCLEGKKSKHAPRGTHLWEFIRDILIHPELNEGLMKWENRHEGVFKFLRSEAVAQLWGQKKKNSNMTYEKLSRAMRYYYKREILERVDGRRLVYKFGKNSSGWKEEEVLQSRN
How it was run: as §1

CRX = CRX (Homo sapiens, UniProt O43186 1-299); conditions: protein: recombinant; tags: N-terminal GST; dsDNA, one strand shown
How it was run: as §1

ETV1 = ETV1 (Homo sapiens, UniProt P50549 1-477); conditions: protein: recombinant; tags: N-terminal GST; dsDNA, one strand shown
How it was run: as §1

Chain of SPIB (Q01892 whole entry): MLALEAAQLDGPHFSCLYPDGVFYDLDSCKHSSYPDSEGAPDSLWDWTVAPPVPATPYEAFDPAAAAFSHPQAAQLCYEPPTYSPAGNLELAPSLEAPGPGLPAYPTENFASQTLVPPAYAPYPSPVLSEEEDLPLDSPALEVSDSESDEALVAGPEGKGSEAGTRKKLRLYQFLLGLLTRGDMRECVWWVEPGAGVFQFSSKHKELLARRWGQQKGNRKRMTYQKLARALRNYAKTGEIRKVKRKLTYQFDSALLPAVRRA
Chain of ELF4 (Q99607 whole entry): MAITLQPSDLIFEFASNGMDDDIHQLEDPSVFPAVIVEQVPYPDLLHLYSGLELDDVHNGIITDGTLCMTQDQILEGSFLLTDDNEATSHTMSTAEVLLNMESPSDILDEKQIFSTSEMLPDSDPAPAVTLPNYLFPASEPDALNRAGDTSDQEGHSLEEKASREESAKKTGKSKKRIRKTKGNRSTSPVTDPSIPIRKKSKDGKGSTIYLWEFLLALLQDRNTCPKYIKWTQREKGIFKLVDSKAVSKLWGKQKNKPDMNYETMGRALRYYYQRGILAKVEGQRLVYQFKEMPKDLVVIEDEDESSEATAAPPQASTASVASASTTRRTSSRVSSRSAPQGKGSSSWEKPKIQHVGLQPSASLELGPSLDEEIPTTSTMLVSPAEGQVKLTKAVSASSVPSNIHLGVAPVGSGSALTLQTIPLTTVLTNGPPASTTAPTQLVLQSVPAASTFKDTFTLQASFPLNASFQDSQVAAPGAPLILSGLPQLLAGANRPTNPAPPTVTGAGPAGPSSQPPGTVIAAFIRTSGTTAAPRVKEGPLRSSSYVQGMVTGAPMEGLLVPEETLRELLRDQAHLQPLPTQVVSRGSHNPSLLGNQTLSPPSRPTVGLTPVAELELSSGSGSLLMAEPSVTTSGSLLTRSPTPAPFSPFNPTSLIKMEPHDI
Chain of ELF1 (P32519 whole entry): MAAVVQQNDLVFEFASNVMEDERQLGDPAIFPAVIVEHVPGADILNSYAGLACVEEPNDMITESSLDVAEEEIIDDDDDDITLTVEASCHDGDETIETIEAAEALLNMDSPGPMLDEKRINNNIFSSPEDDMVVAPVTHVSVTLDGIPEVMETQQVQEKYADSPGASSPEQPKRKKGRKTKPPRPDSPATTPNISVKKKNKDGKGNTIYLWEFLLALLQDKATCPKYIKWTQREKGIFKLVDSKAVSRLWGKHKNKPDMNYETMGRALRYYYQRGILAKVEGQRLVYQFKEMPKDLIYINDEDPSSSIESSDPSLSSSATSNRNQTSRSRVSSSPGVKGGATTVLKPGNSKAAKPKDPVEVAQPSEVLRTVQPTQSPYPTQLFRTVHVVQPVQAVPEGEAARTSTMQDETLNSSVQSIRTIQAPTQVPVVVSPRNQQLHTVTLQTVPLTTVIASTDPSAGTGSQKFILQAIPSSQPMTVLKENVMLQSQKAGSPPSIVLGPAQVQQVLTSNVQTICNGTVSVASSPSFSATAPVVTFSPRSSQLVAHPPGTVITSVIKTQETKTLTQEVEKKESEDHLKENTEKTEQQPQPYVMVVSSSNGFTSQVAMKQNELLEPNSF
Chain of ETV1 (P50549 whole entry): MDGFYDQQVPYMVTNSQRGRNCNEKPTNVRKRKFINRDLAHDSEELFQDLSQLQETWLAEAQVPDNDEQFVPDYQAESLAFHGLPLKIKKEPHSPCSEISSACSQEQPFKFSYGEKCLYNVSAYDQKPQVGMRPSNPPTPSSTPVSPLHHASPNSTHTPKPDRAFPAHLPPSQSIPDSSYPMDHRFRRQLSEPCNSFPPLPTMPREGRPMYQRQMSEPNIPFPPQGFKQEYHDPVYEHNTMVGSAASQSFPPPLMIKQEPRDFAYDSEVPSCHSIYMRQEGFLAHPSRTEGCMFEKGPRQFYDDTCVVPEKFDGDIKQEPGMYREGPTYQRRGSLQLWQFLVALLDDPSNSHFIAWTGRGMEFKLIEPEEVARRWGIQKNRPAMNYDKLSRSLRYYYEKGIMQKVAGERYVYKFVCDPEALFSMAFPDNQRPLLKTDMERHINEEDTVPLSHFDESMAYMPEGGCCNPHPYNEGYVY
Chain of CRX (O43186 whole entry): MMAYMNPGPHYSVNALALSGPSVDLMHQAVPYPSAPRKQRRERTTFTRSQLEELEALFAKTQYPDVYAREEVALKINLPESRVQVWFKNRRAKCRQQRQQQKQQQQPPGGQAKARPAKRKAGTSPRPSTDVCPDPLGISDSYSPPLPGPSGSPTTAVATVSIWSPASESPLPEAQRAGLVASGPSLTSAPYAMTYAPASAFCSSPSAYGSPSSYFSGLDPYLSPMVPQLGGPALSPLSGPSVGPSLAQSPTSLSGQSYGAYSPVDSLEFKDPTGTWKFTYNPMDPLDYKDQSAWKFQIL
Chain of HSF1 (Q00613 whole entry): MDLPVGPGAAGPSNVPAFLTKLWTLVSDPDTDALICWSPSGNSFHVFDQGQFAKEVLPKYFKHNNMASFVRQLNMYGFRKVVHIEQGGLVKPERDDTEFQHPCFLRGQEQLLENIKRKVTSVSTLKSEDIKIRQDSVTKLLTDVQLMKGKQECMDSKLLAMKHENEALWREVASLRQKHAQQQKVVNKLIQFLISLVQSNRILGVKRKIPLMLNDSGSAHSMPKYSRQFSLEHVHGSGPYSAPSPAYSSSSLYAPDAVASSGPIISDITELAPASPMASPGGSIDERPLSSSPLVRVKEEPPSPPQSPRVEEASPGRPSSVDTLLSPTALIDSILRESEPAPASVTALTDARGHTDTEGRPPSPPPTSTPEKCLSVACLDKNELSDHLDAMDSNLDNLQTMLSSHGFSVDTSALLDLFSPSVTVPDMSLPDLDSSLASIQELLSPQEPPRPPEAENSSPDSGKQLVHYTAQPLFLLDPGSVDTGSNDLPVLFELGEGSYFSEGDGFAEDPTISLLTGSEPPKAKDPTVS
Chain of ETV5 (P41161 whole entry): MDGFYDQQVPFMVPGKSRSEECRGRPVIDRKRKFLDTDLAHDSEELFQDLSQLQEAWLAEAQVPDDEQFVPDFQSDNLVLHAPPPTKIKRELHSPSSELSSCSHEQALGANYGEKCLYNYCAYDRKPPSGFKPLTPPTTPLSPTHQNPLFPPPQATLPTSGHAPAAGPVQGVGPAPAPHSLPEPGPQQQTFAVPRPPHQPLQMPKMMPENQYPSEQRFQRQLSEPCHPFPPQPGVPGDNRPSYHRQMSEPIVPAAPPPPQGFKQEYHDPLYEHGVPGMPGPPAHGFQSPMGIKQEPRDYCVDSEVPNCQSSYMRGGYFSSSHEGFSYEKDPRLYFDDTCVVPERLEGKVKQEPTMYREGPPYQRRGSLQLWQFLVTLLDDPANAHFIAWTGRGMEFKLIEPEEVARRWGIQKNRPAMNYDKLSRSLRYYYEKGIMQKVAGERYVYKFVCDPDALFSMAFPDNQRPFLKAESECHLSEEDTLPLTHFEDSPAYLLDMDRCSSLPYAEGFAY

## CATTAT
FLI1
  binding signal: 1.19 fold enrichment (6-mer frequency, TF over GST control)
ELK1
  binding signal: 1.13 fold enrichment (6-mer frequency, TF over GST control)
GABPA
  binding signal: 1.06 fold enrichment (6-mer frequency, TF over GST control)
ERG
  binding signal: 1.15 fold enrichment (6-mer frequency, TF over GST control)
ELF1
  binding signal: 1.16 fold enrichment (6-mer frequency, TF over GST control)
EHF
  binding signal: 1.18 fold enrichment (6-mer frequency, TF over GST control)
SPI1
  binding signal: 1.11 fold enrichment (6-mer frequency, TF over GST control)
SPIB
  binding signal: 1.18 fold enrichment (6-mer frequency, TF over GST control)
ELK3
  binding signal: 1.13 fold enrichment (6-mer frequency, TF over GST control)
FEV
  binding signal: 1.18 fold enrichment (6-mer frequency, TF over GST control)
ETV5
  binding signal: 1.09 fold enrichment (6-mer frequency, TF over GST control)
HSF1
  binding signal: 1.26 fold enrichment (6-mer frequency, TF over GST control)
SPIC
  binding signal: 1.25 fold enrichment (6-mer frequency, TF over GST control)
ELF4
  binding signal: 1.21 fold enrichment (6-mer frequency, TF over GST control)
ELK4
  binding signal: 1.28 fold enrichment (6-mer frequency, TF over GST control)
ETV2
  binding signal: 1.05 fold enrichment (6-mer frequency, TF over GST control)
ELF3
  binding signal: 1.33 fold enrichment (6-mer frequency, TF over GST control)
CRX
  binding signal: 1.65 fold enrichment (6-mer frequency, TF over GST control)
ETV1
  binding signal: 1.32 fold enrichment (6-mer frequency, TF over GST control)

Reference: article PMC7862700, “An all-to-all approach to the identification of sequence-specific readers for epigenetic DNA modifications on cytosine”
